# Tests used:
# Assay in all cases: DAPPL (digital affinity profiling via proximity ligation, sequencing); 10 mM Tris-HCl pH 7.5, 50 mM NaCl, 1 mM DTT, 4% glycerol, room temperature, 30 min; GST-TFs on glutathione beads, 16-mer random dsDNA library, 0.1% formaldehyde crosslink after washing; high values mean tight binding
# FLI1 = target: T1, FLI1 (Homo sapiens, UniProt Q01543 1-452); conditions: protein: recombinant; tags: N-terminal GST; dsDNA, one strand shown
# T1 sequence: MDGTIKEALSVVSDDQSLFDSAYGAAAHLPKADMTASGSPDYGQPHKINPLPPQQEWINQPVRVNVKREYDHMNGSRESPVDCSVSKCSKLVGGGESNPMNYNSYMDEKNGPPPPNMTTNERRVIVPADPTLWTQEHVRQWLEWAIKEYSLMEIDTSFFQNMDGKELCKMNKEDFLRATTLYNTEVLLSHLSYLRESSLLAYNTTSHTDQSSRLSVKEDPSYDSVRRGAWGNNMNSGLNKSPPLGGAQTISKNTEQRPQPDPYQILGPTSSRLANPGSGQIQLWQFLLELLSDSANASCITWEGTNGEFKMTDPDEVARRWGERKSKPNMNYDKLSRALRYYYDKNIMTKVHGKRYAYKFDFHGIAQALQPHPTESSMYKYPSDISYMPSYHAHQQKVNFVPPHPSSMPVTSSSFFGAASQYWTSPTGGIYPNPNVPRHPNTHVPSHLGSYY
# In short: (§1)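 GST fusions of human transcription factors were expressed in yeast and captured with glutathione beads. Once given DNA barcodes and pooled alongside a tag-only sample, they were incubated for 30 min at room temperature with 200 nmole of a random double-stranded 16-mer DNA library in Tris/NaCl/DTT/glycerol buffer, then washed, crosslinked (0.1% formaldehyde), proximity-ligated, PCR-amplified and sequenced on an Illumina NextSeq500. The binding signal of each hexamer is its read frequency for a factor divided by its frequency for the tag-only sample.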
# ELK1 = target: T2, ELK1 (Homo sapiens, UniProt P19419 1-428); conditions: protein: recombinant; tags: N-terminal GST; dsDNA, one strand shown
# T2 sequence: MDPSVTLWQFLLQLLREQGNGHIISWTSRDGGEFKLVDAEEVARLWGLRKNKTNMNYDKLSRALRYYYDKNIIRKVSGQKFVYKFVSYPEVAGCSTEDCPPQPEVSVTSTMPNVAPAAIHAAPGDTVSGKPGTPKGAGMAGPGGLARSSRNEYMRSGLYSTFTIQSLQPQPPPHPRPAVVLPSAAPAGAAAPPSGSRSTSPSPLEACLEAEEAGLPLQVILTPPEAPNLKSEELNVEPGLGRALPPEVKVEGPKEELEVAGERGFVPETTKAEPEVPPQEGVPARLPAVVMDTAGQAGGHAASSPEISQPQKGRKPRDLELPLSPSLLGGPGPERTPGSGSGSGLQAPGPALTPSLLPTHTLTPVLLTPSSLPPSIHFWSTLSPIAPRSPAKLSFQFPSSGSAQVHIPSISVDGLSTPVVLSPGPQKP
# In short: as §1
# GABPA = target: T3, GABPA (Homo sapiens, UniProt Q06546 1-454); conditions: protein: recombinant; tags: N-terminal GST; dsDNA, one strand shown
# T3 sequence: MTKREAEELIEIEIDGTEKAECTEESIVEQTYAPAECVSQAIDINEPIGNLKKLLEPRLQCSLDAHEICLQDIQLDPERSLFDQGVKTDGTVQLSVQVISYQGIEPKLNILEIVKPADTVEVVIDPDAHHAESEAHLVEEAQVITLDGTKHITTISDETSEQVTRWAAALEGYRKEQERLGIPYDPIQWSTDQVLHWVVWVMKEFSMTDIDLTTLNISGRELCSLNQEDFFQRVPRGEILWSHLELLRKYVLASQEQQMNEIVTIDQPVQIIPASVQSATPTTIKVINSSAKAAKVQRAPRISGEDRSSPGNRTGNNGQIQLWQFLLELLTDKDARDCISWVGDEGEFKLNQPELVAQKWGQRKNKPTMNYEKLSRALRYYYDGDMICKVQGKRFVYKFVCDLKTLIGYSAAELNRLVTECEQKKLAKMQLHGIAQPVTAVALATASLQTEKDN
# In short: as §1
# ERG = target: T4, ERG (Homo sapiens, UniProt P11308 1-479); conditions: protein: recombinant; tags: N-terminal GST; dsDNA, one strand shown
# T4 sequence: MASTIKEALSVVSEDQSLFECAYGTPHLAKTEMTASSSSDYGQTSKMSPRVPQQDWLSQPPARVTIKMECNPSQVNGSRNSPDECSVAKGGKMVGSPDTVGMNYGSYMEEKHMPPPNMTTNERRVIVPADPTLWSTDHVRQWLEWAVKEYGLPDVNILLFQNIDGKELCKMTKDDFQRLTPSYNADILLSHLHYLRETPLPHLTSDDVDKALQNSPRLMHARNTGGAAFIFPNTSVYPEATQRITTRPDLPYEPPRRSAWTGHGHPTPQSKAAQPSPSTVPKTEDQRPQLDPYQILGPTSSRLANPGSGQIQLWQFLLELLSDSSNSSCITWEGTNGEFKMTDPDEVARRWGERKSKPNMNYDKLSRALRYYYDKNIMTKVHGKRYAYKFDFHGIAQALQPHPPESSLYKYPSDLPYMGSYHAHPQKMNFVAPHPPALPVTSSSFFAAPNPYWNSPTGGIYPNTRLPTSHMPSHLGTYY
# In short: as §1
# ELF1 = ELF1 (Homo sapiens, UniProt P32519 1-619); conditions: protein: recombinant; tags: N-terminal GST; dsDNA, one strand shown
# Chain of ELF1 (P32519 whole entry): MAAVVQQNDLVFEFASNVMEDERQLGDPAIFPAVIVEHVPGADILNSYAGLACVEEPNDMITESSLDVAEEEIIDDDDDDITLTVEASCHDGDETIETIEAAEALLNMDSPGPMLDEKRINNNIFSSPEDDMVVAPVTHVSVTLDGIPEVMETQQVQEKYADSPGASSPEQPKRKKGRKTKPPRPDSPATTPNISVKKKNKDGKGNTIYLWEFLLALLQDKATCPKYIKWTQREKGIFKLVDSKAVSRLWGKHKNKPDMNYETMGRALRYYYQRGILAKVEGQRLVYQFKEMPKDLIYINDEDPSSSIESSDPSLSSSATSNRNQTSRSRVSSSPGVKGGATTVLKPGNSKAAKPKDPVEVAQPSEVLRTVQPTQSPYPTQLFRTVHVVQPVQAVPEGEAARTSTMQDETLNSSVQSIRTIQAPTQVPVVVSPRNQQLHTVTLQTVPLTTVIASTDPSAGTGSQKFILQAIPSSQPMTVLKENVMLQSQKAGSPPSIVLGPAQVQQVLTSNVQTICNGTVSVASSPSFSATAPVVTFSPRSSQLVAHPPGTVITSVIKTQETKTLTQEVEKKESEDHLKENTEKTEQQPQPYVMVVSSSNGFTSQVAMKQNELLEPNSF
# In short: as §1
# EHF = target: T5, EHF (Homo sapiens, UniProt Q9NZC4 1-300); conditions: protein: recombinant; tags: N-terminal GST; dsDNA, one strand shown
# T5 sequence: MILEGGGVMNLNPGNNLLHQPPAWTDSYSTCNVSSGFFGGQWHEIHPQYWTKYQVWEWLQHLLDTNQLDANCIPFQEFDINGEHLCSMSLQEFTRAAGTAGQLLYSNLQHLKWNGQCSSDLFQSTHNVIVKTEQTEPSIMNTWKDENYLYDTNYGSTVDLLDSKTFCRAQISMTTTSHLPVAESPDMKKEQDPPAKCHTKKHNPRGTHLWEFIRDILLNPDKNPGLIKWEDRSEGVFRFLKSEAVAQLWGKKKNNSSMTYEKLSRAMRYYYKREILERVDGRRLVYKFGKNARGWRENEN
# In short: as §1
# SPI1 = SPI1 (Homo sapiens, UniProt P17947 1-270); conditions: protein: recombinant; tags: N-terminal GST; dsDNA, one strand shown
# In short: as §1
# SPIB = SPIB (Homo sapiens, UniProt Q01892 1-262); conditions: protein: recombinant; tags: N-terminal GST; dsDNA, one strand shown
# Chain of SPIB (Q01892 whole entry): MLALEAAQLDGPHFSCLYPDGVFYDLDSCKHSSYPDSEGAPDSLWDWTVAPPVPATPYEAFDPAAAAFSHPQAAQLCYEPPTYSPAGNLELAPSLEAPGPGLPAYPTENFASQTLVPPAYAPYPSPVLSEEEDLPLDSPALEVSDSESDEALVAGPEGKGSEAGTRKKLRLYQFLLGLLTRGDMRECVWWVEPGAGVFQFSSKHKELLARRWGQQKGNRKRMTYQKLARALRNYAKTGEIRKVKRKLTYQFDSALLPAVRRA
# In short: as §1
# ELK3 = target: T6, ELK3 (Homo sapiens, UniProt P41970 1-407); conditions: protein: recombinant; tags: N-terminal GST; dsDNA, one strand shown
# T6 sequence: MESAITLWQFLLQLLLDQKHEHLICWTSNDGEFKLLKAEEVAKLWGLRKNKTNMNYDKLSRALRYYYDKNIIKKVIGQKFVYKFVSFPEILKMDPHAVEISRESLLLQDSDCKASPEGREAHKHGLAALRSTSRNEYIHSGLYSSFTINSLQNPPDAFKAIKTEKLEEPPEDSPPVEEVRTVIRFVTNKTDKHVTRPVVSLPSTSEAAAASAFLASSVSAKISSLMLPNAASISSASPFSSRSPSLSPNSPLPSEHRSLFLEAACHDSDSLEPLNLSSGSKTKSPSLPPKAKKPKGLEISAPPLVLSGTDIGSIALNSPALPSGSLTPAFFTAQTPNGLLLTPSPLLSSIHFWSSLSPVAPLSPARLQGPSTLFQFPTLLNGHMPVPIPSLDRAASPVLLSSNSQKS
# In short: as §1
# FEV = target: T7, FEV (Homo sapiens, UniProt Q99581 1-238); conditions: protein: recombinant; tags: N-terminal GST; dsDNA, one strand shown
# T7 sequence: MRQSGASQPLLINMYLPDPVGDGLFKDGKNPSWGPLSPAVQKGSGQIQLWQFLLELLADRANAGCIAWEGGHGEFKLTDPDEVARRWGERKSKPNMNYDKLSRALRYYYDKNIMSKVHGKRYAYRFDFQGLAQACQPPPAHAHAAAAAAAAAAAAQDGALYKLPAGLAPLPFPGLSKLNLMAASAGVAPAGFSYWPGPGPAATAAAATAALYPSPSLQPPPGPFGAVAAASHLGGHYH
# In short: as §1
# ETV5 = ETV5 (Homo sapiens, UniProt P41161 1-510); conditions: protein: recombinant; tags: N-terminal GST; dsDNA, one strand shown
# Chain of ETV5 (P41161 whole entry): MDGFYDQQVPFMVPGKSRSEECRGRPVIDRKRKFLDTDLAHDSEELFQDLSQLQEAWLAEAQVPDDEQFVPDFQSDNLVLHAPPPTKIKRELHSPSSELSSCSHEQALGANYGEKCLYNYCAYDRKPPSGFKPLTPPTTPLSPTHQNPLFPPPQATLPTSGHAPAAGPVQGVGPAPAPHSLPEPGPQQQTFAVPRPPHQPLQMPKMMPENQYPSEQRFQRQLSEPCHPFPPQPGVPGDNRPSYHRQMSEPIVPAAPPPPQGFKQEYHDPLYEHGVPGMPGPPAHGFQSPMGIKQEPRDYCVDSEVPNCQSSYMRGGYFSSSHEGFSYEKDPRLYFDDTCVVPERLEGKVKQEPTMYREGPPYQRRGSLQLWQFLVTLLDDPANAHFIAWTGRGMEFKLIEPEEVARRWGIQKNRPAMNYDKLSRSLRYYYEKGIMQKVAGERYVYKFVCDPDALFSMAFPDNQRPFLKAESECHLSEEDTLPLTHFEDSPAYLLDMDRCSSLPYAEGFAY
# In short: as §1
# HSF1 = HSF1 (Homo sapiens, UniProt Q00613 1-529); conditions: protein: recombinant; tags: N-terminal GST; chain copies: 3; dsDNA, one strand shown
# Chain of HSF1 (Q00613 whole entry): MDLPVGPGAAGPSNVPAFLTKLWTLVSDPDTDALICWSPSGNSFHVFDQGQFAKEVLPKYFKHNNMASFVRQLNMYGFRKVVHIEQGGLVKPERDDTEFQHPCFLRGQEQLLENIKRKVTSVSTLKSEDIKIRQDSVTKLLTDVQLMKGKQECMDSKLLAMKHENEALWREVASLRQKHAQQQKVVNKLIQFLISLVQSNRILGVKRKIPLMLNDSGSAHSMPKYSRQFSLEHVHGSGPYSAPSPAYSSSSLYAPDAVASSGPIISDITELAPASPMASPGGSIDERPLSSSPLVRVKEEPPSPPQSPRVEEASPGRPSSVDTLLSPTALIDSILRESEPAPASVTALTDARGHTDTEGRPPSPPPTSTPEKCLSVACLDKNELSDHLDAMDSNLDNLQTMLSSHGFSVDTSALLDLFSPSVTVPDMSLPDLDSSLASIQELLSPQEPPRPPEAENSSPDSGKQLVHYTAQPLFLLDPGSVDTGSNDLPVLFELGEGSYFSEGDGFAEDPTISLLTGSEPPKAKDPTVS
# In short: as §1
# SPIC = target: T8, SPIC (Homo sapiens, UniProt Q8N5J4 1-248); conditions: protein: recombinant; tags: N-terminal GST; dsDNA, one strand shown
# T8 sequence: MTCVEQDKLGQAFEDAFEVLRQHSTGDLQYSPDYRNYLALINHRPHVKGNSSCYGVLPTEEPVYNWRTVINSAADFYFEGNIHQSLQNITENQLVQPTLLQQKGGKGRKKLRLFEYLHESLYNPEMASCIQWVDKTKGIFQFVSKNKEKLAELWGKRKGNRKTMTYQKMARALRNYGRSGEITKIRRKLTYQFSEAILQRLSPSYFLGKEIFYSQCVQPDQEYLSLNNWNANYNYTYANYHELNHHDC
# In short: as §1
# ELF4 = ELF4 (Homo sapiens, UniProt Q99607 1-663); conditions: protein: recombinant; tags: N-terminal GST; dsDNA, one strand shown
# Chain of ELF4 (Q99607 whole entry): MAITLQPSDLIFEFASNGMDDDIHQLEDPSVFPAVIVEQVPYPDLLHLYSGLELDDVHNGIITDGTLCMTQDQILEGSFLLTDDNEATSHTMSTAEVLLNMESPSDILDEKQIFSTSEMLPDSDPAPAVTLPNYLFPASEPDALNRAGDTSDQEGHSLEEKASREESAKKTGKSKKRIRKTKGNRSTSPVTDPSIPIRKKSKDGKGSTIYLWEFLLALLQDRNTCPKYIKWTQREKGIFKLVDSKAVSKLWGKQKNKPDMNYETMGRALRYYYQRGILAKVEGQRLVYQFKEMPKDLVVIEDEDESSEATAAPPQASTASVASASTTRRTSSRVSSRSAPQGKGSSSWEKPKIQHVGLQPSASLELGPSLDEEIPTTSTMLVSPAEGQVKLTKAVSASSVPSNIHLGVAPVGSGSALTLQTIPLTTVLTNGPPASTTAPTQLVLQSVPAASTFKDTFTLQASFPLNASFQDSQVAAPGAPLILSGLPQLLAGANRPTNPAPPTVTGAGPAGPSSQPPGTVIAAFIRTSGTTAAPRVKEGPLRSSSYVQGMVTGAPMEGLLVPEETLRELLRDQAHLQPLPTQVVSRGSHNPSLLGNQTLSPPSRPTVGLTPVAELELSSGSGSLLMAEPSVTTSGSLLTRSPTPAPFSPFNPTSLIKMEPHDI
# In short: as §1
# ELK4 = target: T9, ELK4 (Homo sapiens, UniProt P28324-2 1-405); conditions: protein: recombinant; tags: N-terminal GST; dsDNA, one strand shown
# T9 sequence: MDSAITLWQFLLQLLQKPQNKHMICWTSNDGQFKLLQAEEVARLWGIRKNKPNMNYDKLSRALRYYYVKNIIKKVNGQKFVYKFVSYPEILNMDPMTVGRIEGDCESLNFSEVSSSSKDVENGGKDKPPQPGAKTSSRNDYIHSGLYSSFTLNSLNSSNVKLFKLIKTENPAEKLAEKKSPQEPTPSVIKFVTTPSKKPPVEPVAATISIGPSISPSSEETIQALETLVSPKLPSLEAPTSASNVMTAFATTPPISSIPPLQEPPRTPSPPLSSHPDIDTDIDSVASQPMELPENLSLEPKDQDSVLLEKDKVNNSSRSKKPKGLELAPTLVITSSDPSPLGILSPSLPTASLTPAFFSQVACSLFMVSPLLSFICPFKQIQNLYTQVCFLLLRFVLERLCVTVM
# In short: as §1
# ETV2 = target: T10, ETV2 (Homo sapiens, UniProt O00321 1-342); conditions: protein: recombinant; tags: N-terminal GST; dsDNA, one strand shown
# T10 sequence: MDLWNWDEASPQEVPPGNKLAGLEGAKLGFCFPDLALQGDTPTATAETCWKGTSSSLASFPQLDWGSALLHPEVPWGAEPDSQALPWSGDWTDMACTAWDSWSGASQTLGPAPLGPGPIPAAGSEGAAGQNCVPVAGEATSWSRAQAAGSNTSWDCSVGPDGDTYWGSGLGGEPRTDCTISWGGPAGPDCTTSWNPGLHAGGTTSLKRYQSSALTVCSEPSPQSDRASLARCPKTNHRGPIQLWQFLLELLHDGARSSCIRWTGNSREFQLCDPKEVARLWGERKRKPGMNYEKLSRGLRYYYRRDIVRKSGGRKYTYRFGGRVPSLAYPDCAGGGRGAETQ
# In short: as §1
# ELF3 = target: T11, ELF3 (Homo sapiens, UniProt P78545 1-371); conditions: protein: recombinant; tags: N-terminal GST; dsDNA, one strand shown
# T11 sequence: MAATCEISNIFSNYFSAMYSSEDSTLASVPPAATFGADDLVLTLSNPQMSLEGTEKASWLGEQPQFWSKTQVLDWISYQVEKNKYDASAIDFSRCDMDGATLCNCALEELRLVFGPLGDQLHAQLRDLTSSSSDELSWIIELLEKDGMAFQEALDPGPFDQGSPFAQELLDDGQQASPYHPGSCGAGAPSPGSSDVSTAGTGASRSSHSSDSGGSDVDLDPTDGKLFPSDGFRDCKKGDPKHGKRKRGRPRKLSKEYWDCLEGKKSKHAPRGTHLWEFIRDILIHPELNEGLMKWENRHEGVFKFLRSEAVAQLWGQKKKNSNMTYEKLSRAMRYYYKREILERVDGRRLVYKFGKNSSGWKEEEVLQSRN
# In short: as §1
# CRX = CRX (Homo sapiens, UniProt O43186 1-299); conditions: protein: recombinant; tags: N-terminal GST; dsDNA, one strand shown
# Chain of CRX (O43186 whole entry): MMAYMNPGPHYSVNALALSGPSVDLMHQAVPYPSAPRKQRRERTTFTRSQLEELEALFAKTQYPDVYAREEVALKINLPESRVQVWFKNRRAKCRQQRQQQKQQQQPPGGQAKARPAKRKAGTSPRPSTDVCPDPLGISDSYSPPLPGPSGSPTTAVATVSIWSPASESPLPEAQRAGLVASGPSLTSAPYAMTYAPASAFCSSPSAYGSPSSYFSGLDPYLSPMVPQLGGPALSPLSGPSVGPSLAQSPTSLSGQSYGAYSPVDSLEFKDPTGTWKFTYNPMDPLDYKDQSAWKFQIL
# In short: as §1
# ETV1 = ETV1 (Homo sapiens, UniProt P50549 1-477); conditions: protein: recombinant; tags: N-terminal GST; dsDNA, one strand shown
# Chain of ETV1 (P50549 whole entry): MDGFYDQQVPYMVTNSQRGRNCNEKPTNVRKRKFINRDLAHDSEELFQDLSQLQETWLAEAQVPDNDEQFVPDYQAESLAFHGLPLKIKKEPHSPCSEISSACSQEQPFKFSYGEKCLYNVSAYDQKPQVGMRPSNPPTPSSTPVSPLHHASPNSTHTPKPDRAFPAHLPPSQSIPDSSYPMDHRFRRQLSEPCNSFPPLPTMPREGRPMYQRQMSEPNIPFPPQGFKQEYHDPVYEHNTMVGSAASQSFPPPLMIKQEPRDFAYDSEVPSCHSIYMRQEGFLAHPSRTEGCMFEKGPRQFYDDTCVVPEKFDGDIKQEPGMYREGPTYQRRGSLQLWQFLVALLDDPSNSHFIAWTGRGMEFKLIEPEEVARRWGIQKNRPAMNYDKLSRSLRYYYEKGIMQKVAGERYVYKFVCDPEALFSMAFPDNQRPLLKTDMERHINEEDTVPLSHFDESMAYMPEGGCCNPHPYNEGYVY
# In short: as §1
sequence,measurement,setting,value
AAATAC,binding signal,FLI1,"1.3 fold enrichment (6-mer frequency, TF over GST control)"
same,binding signal,ELK1,"1.27 fold enrichment (6-mer frequency, TF over GST control)"
same,binding signal,GABPA,"1.43 fold enrichment (6-mer frequency, TF over GST control)"
same,binding signal,ERG,"1.43 fold enrichment (6-mer frequency, TF over GST control)"
same,binding signal,ELF1,"1.36 fold enrichment (6-mer frequency, TF over GST control)"
same,binding signal,EHF,"1.39 fold enrichment (6-mer frequency, TF over GST control)"
same,binding signal,SPI1,"1.41 fold enrichment (6-mer frequency, TF over GST control)"
same,binding signal,SPIB,"1.36 fold enrichment (6-mer frequency, TF over GST control)"
same,binding signal,ELK3,"1.37 fold enrichment (6-mer frequency, TF over GST control)"
same,binding signal,FEV,"1.41 fold enrichment (6-mer frequency, TF over GST control)"
same,binding signal,ETV5,"1.43 fold enrichment (6-mer frequency, TF over GST control)"
same,binding signal,HSF1,"1.36 fold enrichment (6-mer frequency, TF over GST control)"
same,binding signal,SPIC,"1.3 fold enrichment (6-mer frequency, TF over GST control)"
same,binding signal,ELF4,"1.36 fold enrichment (6-mer frequency, TF over GST control)"
same,binding signal,ELK4,"1.18 fold enrichment (6-mer frequency, TF over GST control)"
same,binding signal,ETV2,"1.51 fold enrichment (6-mer frequency, TF over GST control)"
same,binding signal,ELF3,"1.37 fold enrichment (6-mer frequency, TF over GST control)"
same,binding signal,CRX,"1.46 fold enrichment (6-mer frequency, TF over GST control)"
same,binding signal,ETV1,"1.39 fold enrichment (6-mer frequency, TF over GST control)"
